In PMC7862700, “An all-to-all approach to the identification of sequence-specific readers for epigenetic DNA modifications on cytosine”:

Experiments:
Test in all cases: DAPPL (digital affinity profiling via proximity ligation, sequencing); 10 mM Tris-HCl pH 7.5, 50 mM NaCl, 1 mM DTT, 4% glycerol, room temperature, 30 min; GST-TFs on glutathione beads, 16-mer random dsDNA library, 0.1% formaldehyde crosslink after washing; high values mean tight binding
Settings in all cases: protein: recombinant; tags: N-terminal GST; dsDNA, one strand shown
ERF = biological target: T1, ERF (Homo sapiens, UniProt P50548 1-548)
T1 sequence: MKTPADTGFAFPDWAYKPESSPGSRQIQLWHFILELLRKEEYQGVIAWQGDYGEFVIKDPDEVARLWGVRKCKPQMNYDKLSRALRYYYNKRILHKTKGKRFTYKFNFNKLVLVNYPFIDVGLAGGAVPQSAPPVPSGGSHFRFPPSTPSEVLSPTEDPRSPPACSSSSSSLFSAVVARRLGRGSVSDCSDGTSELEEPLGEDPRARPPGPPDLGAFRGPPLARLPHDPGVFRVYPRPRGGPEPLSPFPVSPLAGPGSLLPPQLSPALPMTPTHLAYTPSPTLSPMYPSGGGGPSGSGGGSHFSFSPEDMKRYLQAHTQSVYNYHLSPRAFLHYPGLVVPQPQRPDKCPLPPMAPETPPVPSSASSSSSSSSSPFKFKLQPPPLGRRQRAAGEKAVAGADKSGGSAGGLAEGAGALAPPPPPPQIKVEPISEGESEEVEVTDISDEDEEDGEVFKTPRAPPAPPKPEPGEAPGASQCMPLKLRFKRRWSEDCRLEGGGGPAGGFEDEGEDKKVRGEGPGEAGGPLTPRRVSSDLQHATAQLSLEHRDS
Method in brief: (§1)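 Binding signal is given per hexamer as its read frequency for a factor divided by its frequency in the tag-only sample. GST-fused human transcription factors were expressed in yeast, captured on glutathione beads, barcoded with DNA and pooled with that sample, then incubated with 200 nmole of a 16-mer random double-stranded DNA library in Tris/NaCl/DTT/glycerol buffer for 30 min at room temperature. The pools were then washed, crosslinked, proximity-ligated, amplified by PCR and sequenced on an Illumina NextSeq500.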

ETV3L = biological target: T2, ETV3L (Homo sapiens, UniProt Q6ZN32 1-361)
T2 sequence: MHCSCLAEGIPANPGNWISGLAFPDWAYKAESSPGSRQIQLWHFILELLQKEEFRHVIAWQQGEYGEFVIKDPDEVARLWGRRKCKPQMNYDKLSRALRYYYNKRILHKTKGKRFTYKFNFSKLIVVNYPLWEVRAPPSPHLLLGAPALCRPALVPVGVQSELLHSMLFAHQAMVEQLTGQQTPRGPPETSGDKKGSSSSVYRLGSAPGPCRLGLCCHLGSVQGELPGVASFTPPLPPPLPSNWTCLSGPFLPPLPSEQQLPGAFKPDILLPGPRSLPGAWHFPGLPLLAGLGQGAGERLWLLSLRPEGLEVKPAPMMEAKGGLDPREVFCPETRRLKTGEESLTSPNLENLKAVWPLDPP
Method in brief: as §1

ETS2 = biological target: T3, ETS2 (Homo sapiens, UniProt P15036 1-469)
T3 sequence: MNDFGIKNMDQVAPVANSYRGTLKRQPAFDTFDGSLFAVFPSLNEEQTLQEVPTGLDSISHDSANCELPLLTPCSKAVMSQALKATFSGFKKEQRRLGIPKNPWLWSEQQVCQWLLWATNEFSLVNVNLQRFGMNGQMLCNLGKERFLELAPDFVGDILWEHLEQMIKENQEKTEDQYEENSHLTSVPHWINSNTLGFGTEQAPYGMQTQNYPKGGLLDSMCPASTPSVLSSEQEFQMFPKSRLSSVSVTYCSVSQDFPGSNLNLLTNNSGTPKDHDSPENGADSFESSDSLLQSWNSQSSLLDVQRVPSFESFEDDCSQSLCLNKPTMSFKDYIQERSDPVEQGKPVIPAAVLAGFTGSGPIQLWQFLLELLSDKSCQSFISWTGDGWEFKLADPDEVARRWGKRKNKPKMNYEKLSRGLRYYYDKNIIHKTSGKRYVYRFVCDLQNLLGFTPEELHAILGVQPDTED
Method in brief: as §1

SPDEF = biological target: T4, SPDEF (Homo sapiens, UniProt O95238 1-335)
T4 sequence: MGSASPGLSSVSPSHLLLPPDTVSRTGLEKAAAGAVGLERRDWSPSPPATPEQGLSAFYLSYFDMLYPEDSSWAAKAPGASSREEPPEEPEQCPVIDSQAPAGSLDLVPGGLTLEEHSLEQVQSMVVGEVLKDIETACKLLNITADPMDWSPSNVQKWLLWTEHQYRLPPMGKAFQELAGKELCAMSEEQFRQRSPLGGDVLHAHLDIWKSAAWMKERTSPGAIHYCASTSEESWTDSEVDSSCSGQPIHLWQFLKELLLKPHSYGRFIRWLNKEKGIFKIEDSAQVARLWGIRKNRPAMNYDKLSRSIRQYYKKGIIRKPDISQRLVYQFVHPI
Method in brief: as §1

ETV7 = biological target: T5, ETV7 (Homo sapiens, UniProt Q9Y603 1-341)
T5 sequence: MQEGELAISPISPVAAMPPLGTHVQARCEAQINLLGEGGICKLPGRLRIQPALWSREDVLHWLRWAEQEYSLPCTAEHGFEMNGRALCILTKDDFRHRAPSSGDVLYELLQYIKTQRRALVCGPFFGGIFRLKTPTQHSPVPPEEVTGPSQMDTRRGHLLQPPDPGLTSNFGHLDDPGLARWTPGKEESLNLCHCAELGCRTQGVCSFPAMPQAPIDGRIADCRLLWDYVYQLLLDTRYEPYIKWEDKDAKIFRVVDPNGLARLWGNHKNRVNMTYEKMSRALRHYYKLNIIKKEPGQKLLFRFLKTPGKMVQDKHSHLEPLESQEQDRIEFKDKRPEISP
Method in brief: as §1

ELF5 = biological target: T6, ELF5 (Homo sapiens, UniProt Q9UKW6-2 1-255)
T6 sequence: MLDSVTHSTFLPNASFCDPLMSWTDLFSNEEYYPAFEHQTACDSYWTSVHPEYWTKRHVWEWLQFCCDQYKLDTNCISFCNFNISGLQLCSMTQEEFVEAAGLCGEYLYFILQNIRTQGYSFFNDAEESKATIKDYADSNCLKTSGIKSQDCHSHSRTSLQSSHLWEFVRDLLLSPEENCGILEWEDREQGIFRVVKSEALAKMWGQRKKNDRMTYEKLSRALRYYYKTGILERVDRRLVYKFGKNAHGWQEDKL
Method in brief: as §1

ETV3 = biological target: T7, ETV3 (Homo sapiens, UniProt P41162-2 1-143)
T7 sequence: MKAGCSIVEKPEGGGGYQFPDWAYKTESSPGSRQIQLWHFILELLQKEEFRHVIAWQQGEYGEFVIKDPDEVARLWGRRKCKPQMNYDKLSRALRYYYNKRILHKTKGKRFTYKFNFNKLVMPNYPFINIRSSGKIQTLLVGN
Method in brief: as §1

ETV6 = ETV6 (Homo sapiens, UniProt P41212 1-452)
Method in brief: as §1

Sequence of ETV6 (P41212 whole entry): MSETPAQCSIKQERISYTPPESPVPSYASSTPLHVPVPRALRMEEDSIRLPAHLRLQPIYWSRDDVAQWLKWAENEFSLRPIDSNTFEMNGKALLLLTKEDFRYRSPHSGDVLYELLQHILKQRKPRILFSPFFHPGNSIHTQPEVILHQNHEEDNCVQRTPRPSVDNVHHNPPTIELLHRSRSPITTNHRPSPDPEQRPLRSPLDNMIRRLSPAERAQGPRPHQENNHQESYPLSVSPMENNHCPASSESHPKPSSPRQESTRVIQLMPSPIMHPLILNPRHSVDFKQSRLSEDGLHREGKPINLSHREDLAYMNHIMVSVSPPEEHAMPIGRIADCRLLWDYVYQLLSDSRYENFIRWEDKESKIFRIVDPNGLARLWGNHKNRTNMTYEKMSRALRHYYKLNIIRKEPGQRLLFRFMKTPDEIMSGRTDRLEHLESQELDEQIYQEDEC

Sequence | binding signal (ERF) | binding signal (ETV3L) | binding signal (ETS2) | binding signal (SPDEF) | binding signal (ETV7) | binding signal (ELF5) | binding signal (ETV3) | binding signal (ETV6)
TAATCA | 1.09 fold enrichment (6-mer frequency, TF over GST control) | 1.12 fold enrichment (6-mer frequency, TF over GST control) | 1.14 fold enrichment (6-mer frequency, TF over GST control) | 1.11 fold enrichment (6-mer frequency, TF over GST control) | 1.1 fold enrichment (6-mer frequency, TF over GST control) | 1.08 fold enrichment (6-mer frequency, TF over GST control) | 1.15 fold enrichment (6-mer frequency, TF over GST control) | 1.18 fold enrichment (6-mer frequency, TF over GST control)
AAACGC | 1.24 fold enrichment (6-mer frequency, TF over GST control) | 1.18 fold enrichment (6-mer frequency, TF over GST control) | 1.22 fold enrichment (6-mer frequency, TF over GST control) | 1.24 fold enrichment (6-mer frequency, TF over GST control) | 1.17 fold enrichment (6-mer frequency, TF over GST control) | 1.33 fold enrichment (6-mer frequency, TF over GST control) | 1.3 fold enrichment (6-mer frequency, TF over GST control) | 1.35 fold enrichment (6-mer frequency, TF over GST control)
CCATTT | 1.32 fold enrichment (6-mer frequency, TF over GST control) | 1.25 fold enrichment (6-mer frequency, TF over GST control) | 1.41 fold enrichment (6-mer frequency, TF over GST control) | 1.21 fold enrichment (6-mer frequency, TF over GST control) | 1.24 fold enrichment (6-mer frequency, TF over GST control) | 1.31 fold enrichment (6-mer frequency, TF over GST control) | 1.34 fold enrichment (6-mer frequency, TF over GST control) | 1.34 fold enrichment (6-mer frequency, TF over GST control)
TACCTC | 1.32 fold enrichment (6-mer frequency, TF over GST control) | 1.43 fold enrichment (6-mer frequency, TF over GST control) | 1.26 fold enrichment (6-mer frequency, TF over GST control) | 1.23 fold enrichment (6-mer frequency, TF over GST control) | 1.19 fold enrichment (6-mer frequency, TF over GST control) | 1.29 fold enrichment (6-mer frequency, TF over GST control) | 1.25 fold enrichment (6-mer frequency, TF over GST control) | 1.11 fold enrichment (6-mer frequency, TF over GST control)
TCACGT | 1.28 fold enrichment (6-mer frequency, TF over GST control) | 1.22 fold enrichment (6-mer frequency, TF over GST control) | 1.2 fold enrichment (6-mer frequency, TF over GST control) | 1.15 fold enrichment (6-mer frequency, TF over GST control) | 1.22 fold enrichment (6-mer frequency, TF over GST control) | 1.19 fold enrichment (6-mer frequency, TF over GST control) | 1.19 fold enrichment (6-mer frequency, TF over GST control) | 1.24 fold enrichment (6-mer frequency, TF over GST control)
TATGAC | 1.39 fold enrichment (6-mer frequency, TF over GST control) | 1.36 fold enrichment (6-mer frequency, TF over GST control) | 1.31 fold enrichment (6-mer frequency, TF over GST control) | 1.33 fold enrichment (6-mer frequency, TF over GST control) | 1.29 fold enrichment (6-mer frequency, TF over GST control) | 1.29 fold enrichment (6-mer frequency, TF over GST control) | 1.2 fold enrichment (6-mer frequency, TF over GST control) | 1.25 fold enrichment (6-mer frequency, TF over GST control)
CCTCTA | 1.34 fold enrichment (6-mer frequency, TF over GST control) | 1.38 fold enrichment (6-mer frequency, TF over GST control) | 1.46 fold enrichment (6-mer frequency, TF over GST control) | 1.32 fold enrichment (6-mer frequency, TF over GST control) | 1.36 fold enrichment (6-mer frequency, TF over GST control) | 1.48 fold enrichment (6-mer frequency, TF over GST control) | 1.33 fold enrichment (6-mer frequency, TF over GST control) | 1.3 fold enrichment (6-mer frequency, TF over GST control)
TACACT | 1.51 fold enrichment (6-mer frequency, TF over GST control) | 1.51 fold enrichment (6-mer frequency, TF over GST control) | 1.49 fold enrichment (6-mer frequency, TF over GST control) | 1.55 fold enrichment (6-mer frequency, TF over GST control) | 1.49 fold enrichment (6-mer frequency, TF over GST control) | 1.52 fold enrichment (6-mer frequency, TF over GST control) | 1.45 fold enrichment (6-mer frequency, TF over GST control) | 1.6 fold enrichment (6-mer frequency, TF over GST control)
CCTACT | 1.7 fold enrichment (6-mer frequency, TF over GST control) | 1.53 fold enrichment (6-mer frequency, TF over GST control) | 1.7 fold enrichment (6-mer frequency, TF over GST control) | 1.49 fold enrichment (6-mer frequency, TF over GST control) | 1.35 fold enrichment (6-mer frequency, TF over GST control) | 1.82 fold enrichment (6-mer frequency, TF over GST control) | 1.77 fold enrichment (6-mer frequency, TF over GST control) | 1.73 fold enrichment (6-mer frequency, TF over GST control)
TCCTTT | 1.62 fold enrichment (6-mer frequency, TF over GST control) | 1.85 fold enrichment (6-mer frequency, TF over GST control) | 1.67 fold enrichment (6-mer frequency, TF over GST control) | 1.76 fold enrichment (6-mer frequency, TF over GST control) | 1.59 fold enrichment (6-mer frequency, TF over GST control) | 2 fold enrichment (6-mer frequency, TF over GST control) | 1.78 fold enrichment (6-mer frequency, TF over GST control) | 1.76 fold enrichment (6-mer frequency, TF over GST control)
ACTAAC | 1.34 fold enrichment (6-mer frequency, TF over GST control) | 1.29 fold enrichment (6-mer frequency, TF over GST control) | 1.29 fold enrichment (6-mer frequency, TF over GST control) | 1.2 fold enrichment (6-mer frequency, TF over GST control) | 1.21 fold enrichment (6-mer frequency, TF over GST control) | 1.29 fold enrichment (6-mer frequency, TF over GST control) | 1.24 fold enrichment (6-mer frequency, TF over GST control) | 1.22 fold enrichment (6-mer frequency, TF over GST control)
TAACAA | 1.33 fold enrichment (6-mer frequency, TF over GST control) | 1.18 fold enrichment (6-mer frequency, TF over GST control) | 1.15 fold enrichment (6-mer frequency, TF over GST control) | 1.14 fold enrichment (6-mer frequency, TF over GST control) | 1.21 fold enrichment (6-mer frequency, TF over GST control) | 1.14 fold enrichment (6-mer frequency, TF over GST control) | 1.19 fold enrichment (6-mer frequency, TF over GST control) | 1.15 fold enrichment (6-mer frequency, TF over GST control)
TTCCAT | 1.24 fold enrichment (6-mer frequency, TF over GST control) | 1.29 fold enrichment (6-mer frequency, TF over GST control) | 1.25 fold enrichment (6-mer frequency, TF over GST control) | 1.2 fold enrichment (6-mer frequency, TF over GST control) | 1.27 fold enrichment (6-mer frequency, TF over GST control) | 1.26 fold enrichment (6-mer frequency, TF over GST control) | 1.32 fold enrichment (6-mer frequency, TF over GST control) | 1.4 fold enrichment (6-mer frequency, TF over GST control)
ATTCTC | 1.22 fold enrichment (6-mer frequency, TF over GST control) | 1.31 fold enrichment (6-mer frequency, TF over GST control) | 1.19 fold enrichment (6-mer frequency, TF over GST control) | 1.19 fold enrichment (6-mer frequency, TF over GST control) | 1.23 fold enrichment (6-mer frequency, TF over GST control) | 1.26 fold enrichment (6-mer frequency, TF over GST control) | 1.17 fold enrichment (6-mer frequency, TF over GST control) | 1.23 fold enrichment (6-mer frequency, TF over GST control)
TCACTT | 1.56 fold enrichment (6-mer frequency, TF over GST control) | 1.5 fold enrichment (6-mer frequency, TF over GST control) | 1.69 fold enrichment (6-mer frequency, TF over GST control) | 1.73 fold enrichment (6-mer frequency, TF over GST control) | 1.63 fold enrichment (6-mer frequency, TF over GST control) | 1.79 fold enrichment (6-mer frequency, TF over GST control) | 1.55 fold enrichment (6-mer frequency, TF over GST control) | 1.67 fold enrichment (6-mer frequency, TF over GST control)
